Test results published in PubChem BioAssay (NCI).
This is part of a sample that, as a whole, favours compounds with a hit. Of some 83,000 tested, about 20% had one in any assay.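 Compound tested at a single concentration for 48 hours in 96-well plates; a percent growth value below 10 was scored as active.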 A number with no mark means an inactive call. Calls of active or inactive are those of the source.

These compounds were tested on KM12 colon (assay: NCI-60 one-dose screen, 48 h (100 = growth as untreated, 0 = no growth, -100 = all killed)). Settings: 10 µM.
Experimental: Growth inhibition of the KM12 human tumor cell line is measured as a screen for anti-cancer activity. Cells are grown in 96 well plates and exposed to the test compound for 48 hours. Compounds are tested at a single concentration, which is 10^-5 M for most compounds. The reported endpoint is percent growth (GI% or GIPRCNT), where numbers from 0 - 100% represent growth inhibition, and numbers from -100% - 0 represent cell death. For example, a value of 40 represents 60% growth inhibition. A value of 0 means no net growth occurred over the course of the experiment. A value of -40 indicates 40% of cells at the beginning of the experiment died by the end of the experiment. A value of -100 means all cells are dead at the end of the experiment.
NCI-60 Human Tumor Cell Lines Screen was performed using the standard one-dose NCI protocol, which is described in more detail at https://dtp.cancer.gov/discovery_development/nci-60/default.htm.
Compounds with GIPRCNT values below 10 were considered active. Activity score was based on GIPRCNT using the following formula: […]
Score is 0 for GIPRCNT values of 100 or above, 50 for GIPRCNT values of 0, and 100 for GIPRCNT values of -100.
For Cc1c[nH]c(=O)n(Cc2nnc(CCC(=O)c3nc4ccccc4[nH]3)o2)c1=O, the growth was 4.98% (active). In the case of COc1cc2cc(Oc3ccc(NC(=O)c4ccccc4)cc3)c(C)nc2cc1OC, the growth is reported as 94.5%. For O=C(CSc1nccc(Nc2cccc3ccccc23)n1)c1ccc(Cl)cc1, the growth was 94.7%. N#Cc1c(-c2ccc(Cl)cc2)csc1NC(=O)Nc1ccc(Cl)c(C(F)(F)F)c1 was tested, and the growth was 10.4%. For C#CC(C)(O)[C@@H]1C[C@H](CC(=O)O)C1(C)C (stereo not given in full), the growth was 108%. For O=C(COc1cccc(/C=C2\CSc3ccccc3C2=O)c1)c1ccc(Cl)cc1, the growth was -80.3% (active). O=C(Nc1ccc(NS(=O)(=O)c2ccc(F)cc2)cc1)C12CC3CC(CC(C3)C1)C2 showed a growth of 99.4%. COc1cc(-c2csc(NC(=O)Nc3cc(C(F)(F)F)cc(C(F)(F)F)c3)n2)cc(OC)c1OC gave a growth of 18.7%. For O=C(Nc1cccc2c1CCCC2)c1cc2ccccc2cc1O, the growth was 49.9%. For C=CCN(CC=C)C(=O)[C@H](CC)[C@@H]1CC[C@@H](C)[C@@H]([C@H](C)[C@@H](O)[C@@H](C)C(=O)[C@H](CC)C2O[C@]3(C=C[C@@H](O)[C@]4(CC[C@@](C)([C@H]5CC[C@](O)(CC)[C@H](C)O5)O4)O3)[C@H](C)C[C@@H]2C)O1 (stereo not given in full), the growth was 27.5%. NS(=O)(=O)c1ccc(Br)cc1 was tested, and the growth was 99.5%. COc1cc2c(cc1NC(=O)C(F)(F)F)-c1ccc(NC(=O)C(F)(F)F)cc1C2 was tested, and the growth was 97.3%. With Cc1cc(CSc2ccccc2C(=O)N2CC=C(c3ccccc3)CC2)on1 the growth was 97.2%. For OC(CCN1CCCC1)(c1ccccc1)C1CCCCC1 (stereo not given), the growth was 101%. CC(C)Cc1ccc([C@H](C)C(=O)O)cc1 was tested, and the growth was 108%. For COc1cc(CNC(=O)C2CSC3(C)c4ccccc4C(=O)N23)cc(OC)c1OC (stereo not given), the growth was 106%. Work on CC(=O)Oc1cc(OC(C)=O)c2ccccc2c1OC(C)=O yielded a growth of 90.6%. In the case of O=C(O)c1cc([N+](=O)[O-])ccc1Oc1ccccc1, the growth is reported as 98.2%. Work on COc1cc(OC)c2c(=O)c(O)c(-c3ccccc3)oc2c1 yielded a growth of 78.7%. Work on O=[N+]([O-])c1cccc(/C=N/NC(=S)NC23CC4CC(CC(C4)C2)C3)c1 yielded a growth of 95.2%. Work on Cc1nc2n(c(=O)c1CCN1CCC(c3noc4cc(F)ccc34)CC1)CCC[C@@H]2O yielded a growth of 99.9%. NC(N)=N/N=C(\c1ccccc1)C(O)c1ccccc1 (stereo not given) gave a growth of 105%. For CC(=O)[C@H]1CC[C@]2(C)[C@@H]1CC[C@@H]1[C@@]3(C)CC(CCC#N)(CCC#N)C(=O)C(C)(C)[C@@H]3CC[C@]12C, the growth was 94.5%. In the case of CN(C)CCCOc1ccccc1NC1=C(Cl)C(=O)C(Nc2ccccc2OCCCN(C)C)=C(Cl)C1=O, the growth is reported as -34.2% (active). With Cc1ccccc1N1C(=O)c2cc(S(N)(=O)=O)c(Cl)cc2NC1C (stereo not given) the growth was 108%. With CN(C)c1ccc(/C=N/NC(=O)c2cccc3ccccc23)c(Cl)c1 the growth was 22.7%. Compound Cc1ccc(NCCN(C)CC(C)O)c2c(=O)c3ccccc3sc12 (stereo not given) has a growth of 44.9%. Cc1ccc(-c2c3c(N)nc(-c4cccnc4)nc3nc3c2c(C)nn3-c2ccccc2)cc1 showed a growth of 97.1%. Work on Cc1c(C(N)=O)sc2c1c(=O)n(Cc1ccccc1)c1nnc(-c3ccc(Br)cc3)n21 yielded a growth of 25.6%. Work on CCN(CC)CCOc1cccc2c1C(=O)c1cccc(OCCN(CC)CC)c1C2=O yielded a growth of 33.9%. With COc1ccc2c(c1)C(=O)/C(=C/c1ccc([N+](=O)[O-])o1)O2 the growth was -80.3% (active). In the case of O=C1CC(SC(=S)C2CCCC2=O)C(=O)N1 (stereo not given), the growth is reported as 103%. With Cc1ccc(NCCNCC(C)(C)O)c2c(=O)c3ccc(Cl)cc3sc12 the growth was 8.21% (active). COc1cccc(CNc2cccc3cn[nH]c23)c1O showed a growth of 99%. For Cc1cc(NC(=O)c2ccc(C)c(Nc3nccc(-c4cccnc4)n3)c2)cc(-n2cnc(C)c2)c1, the growth was 35.1%. For C=CCNCCN1C(=O)c2ccc3c4c(ccc(c24)C1=O)C(=O)N(CCNCC=C)C3=O, the growth was -53.7% (active). Compound COc1cc(C(=O)n2nc(-c3cc(OC)c(OC)c(OC)c3)nc2N)cc(OC)c1OC has a growth of 102%. Compound OC[C@H]1OC([S-])[C@H](O)[C@@H](O)[C@@H]1O.[Au+] (stereo not given in full) has a growth of 114%. Cn1c2ccccc2c2c3[nH][nH]c(=O)c3c3c4ccccc4[nH]c3c21 was tested, and the growth was 10.7%. Compound Cc1cn(-c2cc(F)cc(NC(=O)c3ccc(C)c(Nc4nccc(-c5cccnc5)n4)c3)c2)cn1 has a growth of 15.6%.
